Data as given in the supplement of paper PMC13380429.
A number with no mark means an inactive call.

System: Vero E6 infected with SARS-CoV-2
Experiment: inhibition of SARS-CoV-2 cytopathic effect; higher = more antiviral protection, active = above 15
Details: 48 h

| Compound | inhibition of SARS-CoV-2 cytopathic effect (1 nM) | inhibition of SARS-CoV-2 cytopathic effect (8.33 nM) | inhibition of SARS-CoV-2 cytopathic effect (100 nM) | inhibition of SARS-CoV-2 cytopathic effect (833.33 nM) | inhibition of SARS-CoV-2 cytopathic effect (10000 nM) |
| --- | --- | --- | --- | --- | --- |
| COc1ccccc1N1CCN(CCCCN2C(=O)c3ccccc3C2=O)CC1 | -0.49% | -1.04% | 2.68% | 1.7% | 4.74% |
| O=C(Nc1c[nH]nc1-c1nc2ccc(CN3CCOCC3)cc2[nH]1)NC1CC1 | 0.02% | -0.1% | 0.35% | 0.87% | -5.1% |
| CN1CCCCC1Cn1cc(C(=O)c2cc([N+](=O)[O-])ccc2I)c2ccccc21 (stereo not given) | -0.48% | 0.44% | 0.04% | -2.69% | 4.92% |
| COc1c(N2CCNC(C)C2)c(F)cc2c(=O)c(C(=O)O)cn(C3CC3)c12 (stereo not given) [gatifloxacin] | -0.1% | 1.9% | 0.16% | 0.37% | -2.52% |
| C#CCN1C(C)=C(C(=O)OC)C(c2cccc([N+](=O)[O-])c2)C(C(=O)OCC)=C1C (stereo not given) | 0.91% | 2.53% | 0.36% | 3.36% | 6.77% |
| Cc1cc2nc3c(=O)[nH]c(=O)nc-3n(C[C@H](O)[C@H](O)[C@H](O)CO)c2cc1C [riboflavin] | -3.6% | -1.59% | -1.7% | 0.03% | 0.32% |
| CC(C)C[C@@H]1NC(=O)[C@@H](C(C)C)NC(=O)[C@@H]2CCCN2C(=O)[C@@H](CC(=O)O)NC(=O)[C@@H](Cc2c[nH]c3ccccc23)NC1=O | -2.63% | 1.4% | -0.29% | -0.26% | -0.15% |
| CC1(c2ccccc2)OC(C(=O)O)=CC1=O (stereo not given) [acifran] | 0.88% | 4.17% | 2.12% | -3.24% | 2.64% |
| NCCc1c[nH]c2ccc(O)cc12 [serotonin] | -0.73% | -0.57% | 2.41% | 2.28% | 0.37% |
| Clc1ccc(CCCOCCCN2CCCCC2)cc1 [pitolisant] | 1.67% | 1.19% | -1.62% | -2.26% | -0.08% |
| Nc1nc2ccc(OC(F)(F)F)cc2s1 [riluzole] | -0.39% | -3.06% | 0.81% | 3.82% | 1.88% |
| COc1ccc(CCN(C)CCCN2CCc3cc(OC)c(OC)cc3CC2=O)cc1OC [zatebradine] | 0.14% | 1.94% | 1.29% | 0.25% | -2.07% |
| COc1ccc(S(=O)(=O)Nc2cc(Cl)cc(Cl)c2OC)cc1N1CCNCC1 | -1.83% | 1.03% | 1.96% | 5.17% | -2.32% |
| NCc1cc(O)no1 [muscimol] | -0.61% | 0.05% | 2.35% | 0.14% | 0.49% |
| C=CCN1CC[C@]2(C)c3cc(O)ccc3C[C@H]1[C@H]2C | 1.28% | 1.94% | -1.86% | 0.86% | 1.02% |
| O=c1oc2cc(O)ccc2s1 [tioxolone] | 1.22% | -2.55% | -0.43% | -1.44% | -1.5% |
| CC(=O)OCC(=O)NCCCOc1cccc(CN2CCCCC2)c1 [roxatidine-acetate] | -0.88% | 2.22% | -0.37% | 1.86% | 2.34% |
| Cc1ccc(C)c(OCCCC(C)(C)C(=O)O)c1 [gemfibrozil] | 0.62% | -0.19% | -0.2% | 0.31% | -0.46% |
| Cc1ccc(Sc2cncc3sc(C(N)=O)cc23)cc1 | -1.26% | -2.96% | -2.49% | -2.02% | 4.33% |
| Oc1cc(O)c2c(c1)O[C@H](c1ccc(O)c(O)c1)[C@H](O)[C@H]2c1c(O)cc(O)c2c1O[C@H](c1ccc(O)c(O)c1)[C@H](O)C2 [procyanidin-B-2] | 2.26% | 3.77% | 2.22% | 2.06% | -0.73% |

| Compound | inhibition of SARS-CoV-2 cytopathic effect (1 nM) | inhibition of SARS-CoV-2 cytopathic effect (8.33 nM) | inhibition of SARS-CoV-2 cytopathic effect (100 nM) | inhibition of SARS-CoV-2 cytopathic effect (833.33 nM) | inhibition of SARS-CoV-2 cytopathic effect (10000 nM) |
| --- | --- | --- | --- | --- | --- |
| Cc1cc(O)cc2c1O[C@](C)(CCC[C@H](C)CCC[C@H](C)CCCC(C)C)CC2 [D-delta-tocopherol] | 1.56% | 0.99% | 2.25% | 0.84% | -0.19% |
| O=C(O)c1cc(O)c(O)c(O)c1 [gallic-acid] | -1.87% | 0.61% | 3.05% | -1.88% | 6.6% |
| NS(=O)(=O)c1cc2c(cc1Cl)NC(CC1CCCC1)NS2(=O)=O (stereo not given) [cyclopenthiazide] | 1.26% | 2.37% | -0.67% | -2.85% | -0.14% |
| CN1Cc2c(C(=O)OC(C)(C)C)ncn2-c2ccsc2C1=O | 2.57% | 3.55% | 1.79% | 1.66% | -0.64% |
| N#Cc1ccnc(N2C(=O)CC[C@H]2C(=O)N(c2cncc(F)c2)[C@H](C(=O)NC2CC(F)(F)C2)c2ccccc2Cl)c1 [ivosidenib] | -0.33% | 3.62% | 0.3% | 0.14% | 3.82% |
| C[N+](C)(C)CCCCCNCC12CC3CC(CC(C3)C1)C2 | -4.72% | -5.14% | -6.53% | -6.39% | -4.67% |
| Cc1nc2n(c(=O)c1CCN1CCC(c3noc4cc(F)ccc34)CC1)CCCC2O (stereo not given) [paliperidone] | -1.5% | -3.74% | -2.02% | -3.59% | -4.1% |
| COCC(=O)O[C@]1(CCN(C)CCCc2nc3ccccc3[nH]2)CCc2cc(F)ccc2[C@@H]1C(C)C [mibefradil] | -2.83% | 0.22% | -2.5% | -0.56% | 62.1% (active) |
| CSCC[C@H](NC(=O)[C@H](CC(C)C)NC(=O)[C@@H](Cc1c[nH]c2ccccc12)NC(=O)[C@H](Cc1ccccc1)N(C)C(=O)[C@@H](Cc1c[nH]c2ccccc12)NC(=O)[C@@H](N)CCCNC(=N)N)C(N)=O [antagonist-g] | 2.09% | 0.43% | -0.05% | 1.24% | -1.09% |
| CC(=O)[C@@]1(O)CC[C@H]2[C@@H]3C[C@H](C)C4=CC(=O)C=C[C@]4(C)[C@@]3(F)[C@@H](O)C[C@@]21C [fluorometholone] | 0.01% | 0.61% | 0.19% | -0.97% | 1.57% |
| CC(C)(C)c1ccc(S(=O)(=O)Nc2ccc(Cl)cc2C(=O)c2cc[n+]([O-])cc2)cc1 [vercirnon] | 1.28% | 1.21% | 2.63% | 4.3% | 1.46% |
| C/C(=C\C(=O)Nc1ccccc1C(=O)O)c1ccc2ccccc2c1 | 3.55% | 3.85% | 1.03% | 1.37% | -2.89% |
| O=C(O)C1=CO[C@@H](O[C@@H]2O[C@H](CO)[C@@H](O)[C@H](O)[C@H]2O)[C@@H]2C(CO)=CC[C@H]12 [Geniposidic acid] | -0.41% | 3.01% | 0.36% | -1.23% | 1.07% |
| COc1cc(CCc2cc(NC(=O)c3ccc(N4CC(C)NC(C)C4)cc3)n[nH]2)cc(OC)c1 (stereo not given) | -1.78% | 1.81% | 1.04% | -1.56% | -1.21% |
| Cc1ccc(=O)n(-c2ccc(O)cc2)c1 | -3.24% | -0.95% | 1.12% | 2.81% | 1.12% |
| NC/C(=C/F)CCc1ccc(F)cc1 [mofegiline] | 3.65% | 2.09% | 1.29% | -1.58% | -3.87% |
| Cc1c(N(C)CS(=O)(=O)O)c(=O)n(-c2ccccc2)n1C [metamizole] | 5.03% | 0.47% | -1.36% | -3.82% | 0.29% |
| O=C(Nc1ccccc1C(=O)NC1CCCCNC1=O)c1cc2ccccc2s1 (stereo not given) | -1.69% | -3.72% | -3.22% | -1.52% | -0.14% |
| CC(=O)[C@H]1CC[C@H]2[C@@H]3CC=C4C[C@@H](O)CC[C@]4(C)[C@H]3CC[C@]12C [pregnenolone] | -0.59% | 3.91% | -5.44% | -1.71% | -3.04% |
